Screens (PubChem)
Compounds with a hit are over-represented: about 5.9% of the library has one in this group of screens.
HSP90 refold inh – HSP90 inhibitors, primary screen, cell lysate, luminescence; Rabbit reticulocyte lysate, luciferase refolding luminescence, 3 h; inhibition, % at 5.6 µM; 290,000 tested, 0.91% active;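 active = inhibition above the screen-wide mean plus 3 SD, computed separately per campaign, cut at about 16% in these data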;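 also: inhibitors lower the luminescence because luciferase stays unfolded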
AHR activator – AHR activators, primary screen, cell-based, luminescence, luciferase reporter, human | Aryl hydrocarbon receptor (Homo sapiens), P35869 | AHR-responsive luciferase reporter cells | 320,000 tested, 2.5% active | activation, % at 5 µM; in the data active = activation above about 47%
Target sequence (P35869 whole entry, looked up): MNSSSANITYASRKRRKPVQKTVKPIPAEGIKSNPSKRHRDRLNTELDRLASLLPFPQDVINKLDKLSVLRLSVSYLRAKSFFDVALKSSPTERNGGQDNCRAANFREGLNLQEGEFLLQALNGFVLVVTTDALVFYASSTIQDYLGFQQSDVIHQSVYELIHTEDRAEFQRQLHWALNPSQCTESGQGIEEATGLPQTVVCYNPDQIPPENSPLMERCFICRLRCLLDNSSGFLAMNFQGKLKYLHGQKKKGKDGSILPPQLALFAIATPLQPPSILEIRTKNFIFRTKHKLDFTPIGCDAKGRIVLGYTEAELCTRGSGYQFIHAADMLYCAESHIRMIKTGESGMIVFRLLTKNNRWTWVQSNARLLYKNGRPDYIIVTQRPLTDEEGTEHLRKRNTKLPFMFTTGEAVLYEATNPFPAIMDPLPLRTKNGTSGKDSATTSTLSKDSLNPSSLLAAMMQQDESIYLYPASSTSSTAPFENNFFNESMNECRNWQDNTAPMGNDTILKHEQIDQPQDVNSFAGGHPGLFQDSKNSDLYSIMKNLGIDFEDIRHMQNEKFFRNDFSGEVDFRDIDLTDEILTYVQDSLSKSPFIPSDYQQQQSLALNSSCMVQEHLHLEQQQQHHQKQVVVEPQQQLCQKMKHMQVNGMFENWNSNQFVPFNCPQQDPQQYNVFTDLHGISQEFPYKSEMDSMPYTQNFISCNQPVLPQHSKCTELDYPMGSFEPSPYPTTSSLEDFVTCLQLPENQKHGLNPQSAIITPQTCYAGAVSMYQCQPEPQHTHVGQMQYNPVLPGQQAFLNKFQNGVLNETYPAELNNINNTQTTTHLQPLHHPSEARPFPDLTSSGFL
HSF1 inhib – HSF1 inhibitors in luciferase reporter cells, primary screen, cell-based, NIH3T3, luminescence. NIH3T3-HGL HSE-luciferase, MG132-induced, luminescence 8 h; hits give low values. activity change, negative = inhibition, % at 7.5 µM (by protocol). 300,000 tested, 0.77% active;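 active = more than half of replicate wells show activity change below -50%, luminescence cut by over half; inconclusive = some wells, but at most half, below -50%; inactive = no replicate well below -50%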;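 also: luciferase reports HSF-1 transcriptional activity via heat shock element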
HSF1 activator – HSF-1 activators, primary screen, NIH3T3-HGL cells, MG132 stress, luminescence, single point; AID 504408, 2011; activation, % at 9 µM; NIH3T3-HGL HSF-1 luciferase reporter, 8 h; 100% = twice DMSO control signal; 300,000 tested, 1.7% active;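 active = mean replicate activation of at least 50% with a set share of replicates each reaching 50%; inconclusive = only one of those two conditions met; inactive = mean below 50% and too few replicates reaching it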
FXN GAA850 act – FXN promoter activators, primary screen, cell-based, luciferase luminescence, HEK293 lucGAA850. HEK293 lucGAA850 FXN promoter luciferase reporter, 24 h; percent of 10 µM SAHA response. activation, % at 6 µM. 360,000 tested, 0.56% active. AID 540364, 2011;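 active = activation above the average of all compounds screened plus 3 SD, cutoff fixed separately per campaign, cut at about 7.5% in these data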
NR0B1 inh – DAX1 (NR0B1) inhibitors, primary screen, cell-based, HEK293, Gal4-DAX1, luciferase luminescence; Nuclear receptor subfamily 0 group B member 1 (Homo sapiens), P51843; HEK293 Gal4-DAX1 luciferase reporter; 340,000 tested, 0.99% active; inhibition, % at 6.75 µM;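 active = inhibition above the mean over all tested compounds plus 3 SD, cut at about 4.2% in these data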;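 also: inhibition shows as a rise in luminescence from relieved DAX1 repression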
Numbers stand for hits; n = inactive; u = inconclusive; x = no result given.

SMILES	HSP90 refold inh	AHR activator	HSF1 inhib	HSF1 activator	FXN GAA850 act	NR0B1 inh
OC(c1ccc(-c2ccccc2)cc1)c1ncc(-c2ccccc2Cl)[nH]1 (stereo unspecified)	x	x	x	x	n	x
Fc1ccccc1Nc1nc(NCc2ccco2)nc(N2CCOCC2)n1	n	53.5	n	n	n	n
O=C(NC1CCCC1)C1CCCN1C(=O)Nc1ccccc1Cl (stereo unspecified)	n	n	n	n	n	n
Cc1cc(Oc2cnn(C(C)(C)C)c(=O)c2Cl)cc(C(C)C)c1	n	n	n	n	n	n
NS(=O)(=O)c1ccc(C(=O)Nc2ccc(-c3nc4cccnc4s3)cc2)cc1	n	57.3	n	n	n	n
O=C1CN(CCN2CC(=O)N(Cc3ccccc3)C(=O)C2)CC(=O)N1Cc1ccccc1	x	x	x	x	n	n
O=C(CCC1CCCN(C(=O)c2cc3ccccc3o2)C1)NCc1ccc(F)c(F)c1 (stereo unspecified)	n	n	n	52	n	n
Cc1n[nH]c(=S)c2nn(-c3ccccc3F)c(C)c12	n	x	n	n	n	n
CN1C(=O)[C@H](Cc2ccc([N+](=O)[O-])cc2)NC1=S	n	n	n	n	n	n
CN1Cc2c(N3CCOCC3)nc3sc(C#N)c(N)c3c2CC1(C)C	n	n	n	n	n	5.4
CCCN(CCC)S(=O)(=O)c1ccc(C(=O)NCc2n[nH]c(=S)n2-c2ccc(Cl)c(Cl)c2)cc1	n	n	n	n	n	5.2
COc1ccc(OCC(=O)Nc2ccc3c(c2)nc(CCn2ccccc2=O)n3C)cc1	n	n	n	52.5	n	n
Cc1cc(-c2sccc2C)nc(-n2cccc2)n1	n	n	n	n	n	n
O=C(Nc1cccc2nsnc12)c1ccc(-c2ccc(Br)cc2)o1	n	49	n	n	n	n
C(=N\Nc1ncnc2sc3c(c12)CCC3)/c1cccs1	n	56.2	n	n	12.9	n
N#Cc1cccc(C(=O)Nc2ccccc2C(=O)NC2CC2)c1	x	x	x	x	n	n
COc1cc(/C=N/N=C2/C(=O)Nc3ccccc32)ccc1O	n	n	n	n	n	n
Cc1nc2cc(NCc3nc4ccccc4n3Cc3ccccc3)ccc2n1C	16	n	n	n	n	n
CC(=O)Nc1ccc(CNc2nc3cc(-c4ccccc4C)sc3c(=O)n2C)cc1	x	x	x	x	n	x
CCC1C(=O)CC(c2ccc([N+](=O)[O-])cc2)NC1c1ccc([N+](=O)[O-])cc1 (stereo unspecified)	n	n	n	n	n	n
COc1ccc(N=C2NC(=O)/C(=C\C=C\c3ccco3)S2)cc1	n	x	n	124	n	n
CC(C)NC(=O)N(C)C[C@H]1OCCCC[C@H](C)Oc2ccc(NS(=O)(=O)c3ccccc3)cc2C(=O)N([C@H](C)CO)C[C@H]1C	x	x	x	x	n	n
CCCCCOC(=O)C1=C(C)NC(=O)NC1c1ccc([N+](=O)[O-])cc1 (stereo unspecified)	n	n	n	63	n	n
O=C(COc1ccc(F)cc1Br)NCC1(N2CCOCC2)CCCCC1	x	n	x	x	n	n
Cn1c(/N=C(\N)c2ccccc2)nc2ccccc21	x	x	x	x	n	4.5
SMILES	HSP90 refold inh	AHR activator	HSF1 inhib	HSF1 activator	FXN GAA850 act	NR0B1 inh
CNCCOc1ccc(Cl)c(Cl)c1	n	n	n	n	n	5.3
O=C(Cn1c(NCCCO)nc2ccccc21)c1ccco1	16.1	n	n	n	n	n
CC(C)(C)c1cc(C(=O)NNC(=O)Nc2ccccc2)n(Cc2ccccc2)n1	n	n	n	n	n	n
O=c1[nH]c(SCc2ccc(OC(F)(F)F)cc2)nc2c1CCC2	x	x	x	x	n	x
COc1ccc(N(C)S(=O)(=O)c2ccc3c(c2)NC(=O)CC(=O)N3)c(OC)c1	n	n	n	n	n	n
CCCCn1c(N)c(N(CCOC)C(=O)c2cccc(S(=O)(=O)N3CCCCCC3)c2)c(=O)[nH]c1=O	x	n	n	n	n	n
COCCNC(=S)N/N=C(\C)c1ccc(-n2ccnc2)cc1	n	87	n	n	n	n
O=C(Nc1cccc(-c2cn3cccnc3n2)c1)c1ccc2c(c1)OCO2	n	49	n	n	n	n
COc1ccc(-n2nc3cc(C)c(NC(C)=O)cc3n2)cc1	n	75.4	n	n	n	n
CC1=C([N+](=O)[O-])C(c2ccccc2)C2=C(N1)c1ccccc1C2=O (stereo unspecified)	n	n	n	57	n	n
COCCN(C(=O)CCC(=O)Nc1ccccn1)C(C(=O)NCCC(C)C)c1ccc(C)cc1 (stereo unspecified)	n	n	n	n	n	n
CCOC(=O)C=C(C(=O)OCC)C(=O)OCC	n	x	x	x	n	n
CCOC(=O)c1ccccc1Nc1cn(C(C)=O)c2ccccc12	n	n	n	n	n	n
Cc1sc(NC(=O)Nc2ccccc2)c(C(N)=O)c1C	n	53	n	n	n	n
Cc1ccc(NC(=O)/C(C#N)=C(\N)C(Cl)(Cl)Cl)nc1	n	n	n	n	n	8.1
COc1ccc(C(=O)n2c(N)nc3ccccc32)cc1OC	n	n	n	n	n	n
Cc1ccc(C(=O)Nc2cccnc2)cc1S(=O)(=O)N1CCCCC1	n	n	n	n	n	n
CCCOc1ccc(-c2c(C(=O)N/N=C/c3cccnc3)nnn2-c2nonc2N)cc1	n	n	n	n	n	n
CCc1noc(C)c1C(=O)Nc1nc2c(C)cc(C)cc2s1	x	n	n	n	n	n
Cc1ccccc1CC1(CO)CCCN(C(=O)c2cc(Cl)ccc2F)C1 (stereo unspecified)	n	n	n	n	n	n
COc1ccccc1NC(=O)c1nc(S(=O)(=O)Cc2ccccc2)ncc1Cl	n	60	-87	n	n	n
CCOC(=O)Nc1ccc([N+](=O)[O-])cc1OC	n	n	n	n	n	n
Nc1cc(OC(=O)c2ccco2)nn1S(=O)(=O)c1ccc(F)cc1	n	n	n	n	n	n
O=C(CCl)NC1(C(=O)O)CCCC1	x	x	x	x	n	n
CCN(CC)S(=O)(=O)c1ccc2nc(NC(=O)c3ccco3)sc2c1	n	n	n	n	n	n
CCOC(=O)C(=CN=C(N)Nc1nc2ccccc2o1)C(=O)OCC	n	62.9	n	n	n	n
CC(C)(C)c1cccc(/C=N/O)c1O	n	n	n	65.6	n	n
